EBV gp42 inh: EBV gp42 inhibition. Fluorescence polarization binding assay, mP read-out. AID 1085. Q1HVG2. inhibition, % (tested at 21.74 µM). 0.42% of 220,000 active; in the data active = inhibition above about 50%
Target sequence (Q1HVG2 whole entry, looked up): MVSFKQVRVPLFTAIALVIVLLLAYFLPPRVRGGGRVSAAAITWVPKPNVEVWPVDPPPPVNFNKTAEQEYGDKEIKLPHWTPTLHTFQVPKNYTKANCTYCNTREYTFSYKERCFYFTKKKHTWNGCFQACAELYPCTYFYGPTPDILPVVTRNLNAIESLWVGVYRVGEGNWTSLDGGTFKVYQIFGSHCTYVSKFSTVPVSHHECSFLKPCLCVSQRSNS
E coli Lon inh: inhibits E. coli Lon protease | 0.42% of 360,000 active | P0A9M0 | inhibition, % at 7.94 µM | purified E. coli Lon protease, fluorescence polarization; in the data active = inhibition above about 13%, passing the limit was not always enough
Bcl-xL primary: blocks human Bcl-xL binding to Bim BH3 peptide | AID 2129 | GST-Bcl-xL / FITC-Bim BH3 peptide fluorescence polarization | inhibition, % at 10.9 µM | 0.7% of 320,000 active;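 active = inhibition above the mean of all tested compounds plus 3 SD, cutoff set per campaign, cut at about 30% in these data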;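 also: inhibitors lower millipolarization by displacing the labeled peptide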
MCL1-BIM inh: disrupts human MCL1 binding to BIM-BH3 peptide. Q07820. GST-MCL1 / FITC-Bim-BH3 fluorescence polarization. inhibition, % at 10.9 µM. 0.68% of 320,000 active. AID 2057;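 active = inhibition above the mean inhibition of all tested compounds plus 3 SD, set per campaign, cut at about 40% in these data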;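 also: higher means more loss of mP so more displacement of Bim peptide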
MEX-5 binding: C. elegans MEX-5 TCR-2 RNA binding activity; MEX-5/FITC-TCR2 RNA binding, fluorescence polarization; stronger effect = lower value; activity score (negative = inhibition of binding), % at 10 µM; 0.38% of 300,000 active; AID 1832;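 active = inhibition past about -25% in most replicates, and total fluorescence under double the plate's negative control median, limit read from the data; inconclusive = replicates evenly split on the limit, or fluorescence at least double controls; inactive = too little inhibition in most replicates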
GLD-1 TGE inh: GLD-1-TGE RNA interaction inhibition (C. elegans) | AID 2280 | 0.44% of 320,000 active | Q17339 | purified GLD-1 + fluorescein TGE RNA, fluorescence polarization | inhibition, % at 5.96 µM;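 active = percent inhibition above a per-plate cutoff, the plate mean of test compounds plus 3 SD, cut at about 30% in these data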
E coli Lon conf: E. coli Lon inhibition confirmation | shares compounds with E coli Lon inh | purified E. coli Lon, fluorescence polarization | inhibition, % at 7.94 µM | 31% of 1,400 active | AID 602230; in the data active = inhibition above about 16%
Hits are given with their value; 0 = inactive; ? = inconclusive; - = not tested or not shown; + = active, no number. The list is not random: actives were taken first. Their share in the collection is about 1.5%.

SMILES	EBV gp42 inh	E coli Lon inh	Bcl-xL primary	MCL1-BIM inh	MEX-5 binding	GLD-1 TGE inh	E coli Lon conf
CCCCn1c(=O)c(C(=O)NCc2ccccc2OC)c(O)c2ccccc21	-	66	0	0	0	0	0
CC(=O)C1C(N2CC2)CC2C3CC=C4CC(O)CCC4(C)C3CCC21C (centres undefined)	-	0	-	-	-	-	-
COc1ccc2[nH]c(C)c(CCNCc3cccnc3)c2c1	-	69	42	41	-	0	33
Cc1nn(Cc2ccccc2)c(Cl)c1C(=O)O	0	0	0	0	0	0	-
COP(=O)(OC)C1(Nc2ccc(C)cc2)CCCCC1	0	0	0	0	0	0	-
CCOC(=O)C1CCCN(c2ccc([N+](=O)[O-])c3nonc23)C1 (centres undefined)	127	193	-	-	?	-	186
COc1cc(C(O)CNC(C)C)cc(F)c1OC (centres undefined)	-	23	0	0	0	0	0
Cc1nn(Cc2ccccc2Cl)c(Cl)c1C(=O)O	0	15	0	0	0	0	0
COC1C(C)OC(OC2CC(C)(O)Cc3cc4c(c(O)c32)C(=O)c2c(O)cc3c(c2C4=O)OC2OC3(C)C(O)C(N(C)C)C2O)C(OC)C1(C)OC (centres undefined)	-	+	-	-	-	-	104
O=c1[nH]c(=O)n(Cc2ccco2)c(O)c1C=NCc1ccc2c(c1)OCO2	0	20	0	0	0	0	0
Cc1ccc(N=Cc2c(O)n(C)c(=O)n(C)c2=O)cc1	-	46	0	0	0	0	0
CCOC(=O)c1c(C)[nH]c(C(=O)C(C)N2CCCC2)c1C (centres undefined)	0	0	0	0	0	0	-
CC(Cc1ccc(O)cc1)NCC(O)c1cc(O)cc(O)c1 (centres undefined)	0	0	0	0	0	0	-
CC1CCCN(c2ccc(C(=O)N3CCC4(CC3)OCCO4)cc2[N+](=O)[O-])C1 (centres undefined)	0	0	0	0	0	0	-
CN(C)P1(=O)N(C)CCN1C	-	0	-	-	-	-	-
C=CCn1c(O)c(C(C)=NCCN2CCN(C(=S)NC)CC2)c(=O)[nH]c1=O	0	0	0	0	0	0	-
Cc1nc2cc([N+](=O)[O-])ccc2c(=O)n1-c1ccccc1[N+](=O)[O-]	0	15	0	0	0	0	0
CCCCn1c(O)c(C=NCc2ccc3c(c2)OCO3)c(=O)[nH]c1=O	0	0	0	0	0	0	-
COc1ccc2cc(C(=O)C3CCCN(C4CCOCC4)C3)ccc2c1 (centres undefined)	0	103	0	0	0	0	0
CC(=O)N1N=C(c2cccnc2)OC1c1ccccc1Cl (centres undefined)	0	0	0	0	0	0	-

Source: PubChem
